This is an account of results in PubChem BioAssay (NCATS).

Assay [1] is described as follows: Quantitative High-Throughput drug screen in 47 multiple myeloma cell lines against the NCATS MIPE library collection: KMS27_JCRB cell viability assay (AID 1918970). Further: nearly all actives have a fitted effect of over 30% in size. The essentials:
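CellTiter-Glo luminescence after 48 h drug exposure at 37 °C; 500 cells/well, 1536-well format, pin-tool compound addition; DMSO = 100%, media-only = 0% viability.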

Assay [2] in a line: Quantitative High-Throughput drug screen in 47 multiple myeloma cell lines against the NCATS MIPE library collection: KMS12PE_JCRB cell viability assay (AID 1918972). Further: nearly all actives have a fitted effect of over 30% in size. The essentials: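 Relative luminescence from CellTiter-Glo served as the viability signal, referenced to DMSO-treated (100%) and cell-free medium (0%) controls. Treatment lasted 48 hours at 37C with 500 cells per well.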

A short description of assay [3]: Quantitative High-Throughput drug screen in 47 multiple myeloma cell lines against the NCATS MIPE library collection: KMS20_JCRB cell viability assay (AID 1918973). Further: nearly all actives have a fitted effect of over 45% in size. The essentials:
(§1)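 CellTiter-Glo luminescence (ATP) after 48 h compound exposure, 37C/5% CO2; 500 cells/well; MIPE 4.0 approved/investigational drugs pinned in; DMSO = 100%, media only = 0% viability.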

The nature of assay [4]: Quantitative High-Throughput drug screen in 47 multiple myeloma cell lines against the NCATS MIPE library collection: KMS21BM_JCRB cell viability assay (AID 1918974). Conditions: ATP luminescence, 48 h; viability: at 45.8 µM (top of the series) unless noted. An outline of the steps:
as §1

Assay [5] is described as follows: Quantitative High-Throughput drug screen in 47 multiple myeloma cell lines against the NCATS MIPE library collection: MMM1_PLB cell viability assay (AID 1918976). Further: nearly all actives have a fitted effect of over 35% in size. An outline of the steps: (§2)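 Readout: median RLU from CellTiter-Glo after 5 min at room temperature. Preceding step was 48 h drug treatment of 500 cells/well at 37 °C, 5% CO2, with DMSO-only and media-only control wells.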

Assay [6] in a line: Quantitative High-Throughput drug screen in 47 multiple myeloma cell lines against the NCATS MIPE library collection: MOLP8_DSMZ cell viability assay (AID 1918977). Further: nearly all actives have a fitted effect of over 45% in size. An outline of the steps:
as §2

Assay [7] in a line: Quantitative High-Throughput drug screen in 47 multiple myeloma cell lines against the NCATS MIPE library collection: KMS12BM_JCRB cell viability assay (AID 1918971). Further: nearly all actives have a fitted effect of over 35% in size. The essentials:
(§3)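 Myeloma cells (500 per well) were exposed to MIPE 4.0 compounds by pin transfer and incubated 48 hours at 37C, 5% CO2. Viability was read as ATP by CellTiter-Glo luminescence, normalised to DMSO (100%) and media-only (0%) wells.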

Assay [8] can be described thus: Quantitative High-Throughput drug screen in 47 multiple myeloma cell lines against the NCATS MIPE library collection: KMS26_JCRB cell viability assay (AID 1918975). Further: nearly all actives have a fitted effect of over 45% in size. The essentials: as §3
Assay [9] is described as follows: Quantitative High-Throughput drug screen in 47 multiple myeloma cell lines against the NCATS MIPE library collection: NCIH929_DSMZ cell viability assay (AID 1918978). Further: nearly all actives have a fitted effect of over 35% in size. An outline of the steps: as §2
Assay [10] can be described thus: Quantitative High-Throughput drug screen in 47 multiple myeloma cell lines against the NCATS MIPE library collection: Karpas25_ECACC cell viability assay (AID 1918968; further: nearly all actives have a fitted effect of over 35% in size). An outline of the steps: as §1

Inconclusive results are not listed. Calls of active or inactive are those of the source. The call rests on the fitted dose curve; in most records, active means well fitted curve in the direction sought with a large enough effect; inconclusive means small, poorly fitted or top-dose-only effect, or another doubt; inactive means no such curve, though single readings can be large; an effect the other way counts as inactive or inconclusive.
Potency means the concentration at half of the fitted maximal effect.

As for `C[C@](N)(Cc1ccc(O)c(O)c1)C(=O)O`, the Potency result in assay [1] and in assay [2] was “inactive” each time. Moreover, the Potency in assay [3] was 16.6 µM (active); in assay [4], 20.9 µM (active); in assay [5], 5.26 µM (active); in assay [6], 13.2 µM (active).

In the case of `O=C(C1CCCCC1)N1CC(=O)N2CCc3ccccc3C2C1` (stereo not drawn), the Potency result in assay [1], in [2], in assay [3] and in assay [6] was “inactive” throughout.

`O=C1c2c(O)ccc(O)c2C(=O)c2c(NCCNCCO)ccc(NCCNCCO)c21`: the Potency in assay [1] is 0.59 µM (active); in assay [7], 1.05 µM (active); in assay [2], 2.96 µM (active); in assay [3], 0.132 µM (active); in [4] it was 1.48 µM (active); in assay [8], 2.35 µM (active). In addition, the figures for the Potency in assay [5], in assay [6] and in assay [9] were 1.48 µM (active), 1.32 µM (active) and 0.526 µM (active), respectively.

As for `CC(C)(C)C(=O)Oc1ccc(S(=O)(=O)Nc2ccccc2C(=O)NCC(=O)O)cc1`, the Potency result in assay [1], in [7], in assay [2] and in assay [8] was “inactive” each time.

Regarding `Cc1ccc(C(=O)Nc2ccc(S(=O)(=O)O)c3cc(S(=O)(=O)O)cc(S(=O)(=O)O)c23)cc1NC(=O)c1cccc(NC(=O)Nc2cccc(C(=O)Nc3cc(C(=O)Nc4ccc(S(=O)(=O)O)c5cc(S(=O)(=O)O)cc(S(=O)(=O)O)c45)ccc3C)c2)c1`, the Potency entry in assay [1], in [7], in assay [2], in [4], in assay [6] and in assay [9] was “inactive” each time. The Potency in [5] is 0.0372 µM (active).

With `CC(CCc1ccc(O)cc1)NCCc1ccc(O)c(O)c1` (stereo not drawn), the Potency is 18.7 µM (active) in assay [1], 14.8 µM (active) in assay [7], 20.9 µM (active) in [2] and 10.5 µM (active) in assay [5]. Moreover, the Potency entry in assay [3] is “inactive”.

Turning to `CCOC(=O)C(C)(C)Oc1ccc(Cl)cc1`, the Potency entry in [1], in assay [2], in [3], in assay [6] and in assay [9] was “inactive” in each case. Further, the Potency in [5] is 7.43 µM (active).

For the compound `CN1CCN(CCCN2c3ccccc3Sc3ccc(Cl)cc32)CC1`, the Potency in assay [1] is 16.6 µM (active); in [7], 16.6 µM (active); in [2] it was 8.33 µM (active); in assay [3] it was 8.33 µM (active); in [4], 6.62 µM (active); in [5], 26.4 µM (active). In addition, in assay [9], the Potency is 29.6 µM (active).

In the case of `O=C(c1ccc(OCCN2CCCCC2)cc1)c1c(-c2ccc(O)cc2)sc2cc(O)ccc12`, the Potency in assay [1] is 20.9 µM (active); in assay [2] it was 23.5 µM (active); in [3] it was 16.6 µM (active); in assay [4], 13.2 µM (active); in [9], 23.5 µM (active).

For `CS(=O)(=O)Nc1ccc([N+](=O)[O-])cc1Oc1ccccc1`, the Potency result in assay [1], in assay [2] and in assay [9] was “inactive” throughout. The values for the Potency in [7] and in assay [5] were 20.9 µM (active) and 11.8 µM (active), respectively.

For the compound `COc1ccccc1N1CCN(CC(O)COc2cccc3ccccc23)CC1` (stereo not drawn), the figures for the Potency in assay [10] and in [5] were 11.8 µM (active) and 6.62 µM (active), respectively. Besides, the Potency entry in assay [2], in [6] and in [9] was “inactive” throughout.

On to `COc1cc2nc(N3CCN(C(=O)c4ccco4)CC3)nc(N)c2cc1OC`, for which the Potency in [1] was 9.35 µM (active); in [2], 7.43 µM (active); in assay [3] it was 8.33 µM (active); in assay [6], 20.9 µM (active); in assay [9], 8.33 µM (active).

In the case of `COc1cc2c(c(OC)c1OC)-c1ccc(OC)c(=O)cc1[C@@H](NC(C)=O)CC2`, the Potency result in assay [10], in assay [2], in [4] and in assay [9] was “inactive” each time.

Consider `CCCNCC(O)COc1ccccc1C(=O)CCc1ccccc1` (stereo not drawn), for which, in assay [10], the Potency was 16.6 µM (active). Moreover, the Potency result in [7], in assay [6] and in assay [9] was “inactive” in each case.

As for `CN1C2CCC1CC(OC(=O)C(CO)c1ccccc1)C2` (stereo not drawn), the Potency entry in [1], in [7], in assay [2], in assay [3], in assay [8] and in assay [5] was “inactive” in each case. For the same compound, the Potency entry in assay [6] and in assay [9] was “inactive” throughout.

As for `COc1ccccc1OCC(O)CN1CCN(CC(=O)Nc2c(C)cccc2C)CC1` (stereo not drawn), the Potency entry in assay [1], in assay [7], in assay [2] and in assay [3] was “inactive” each time.

With `Cc1cnc(C(=O)NCCc2ccc(S(=O)(=O)NC(=O)NC3CCCCC3)cc2)cn1`, the Potency result in assay [1], in assay [6] and in [9] was “inactive” in each case. Moreover, the Potency in assay [7] was 18.7 µM (active); in [2], 14.8 µM (active).

As for `OCCN(CCO)c1nc(N2CCCCC2)c2nc(N(CCO)CCO)nc(N3CCCCC3)c2n1`, the Potency in [1] was 20.9 µM (active); in assay [7], 26.4 µM (active); in [2], 23.5 µM (active); in [5], 23.5 µM (active); in assay [6], 16.6 µM (active).

On to `CN(C)CCC=C1c2ccccc2C=Cc2ccccc21`, for which the Potency result in assay [1], in assay [2] and in assay [9] was “inactive” throughout. Besides, the Potency in assay [7] is 1.48 µM (active); in assay [3], 14.8 µM (active); in [5] it was 4.18 µM (active).

On to `Cc1ccc(-c2cc(C(F)(F)F)nn2-c2ccc(S(N)(=O)=O)cc2)cc1`, for which the Potency in [2] is 4.18 µM (active).

As for `Cc1ccccc1N1C(=O)c2cc(S(N)(=O)=O)c(Cl)cc2NC1C` (stereo not drawn), the Potency result in assay [7], in assay [3] and in assay [9] was “inactive” throughout.
